MCF10A rerep = inducers of DNA re-replication in MCF 10A breast cells. MCF 10A DNA re-replication, Hoechst nuclear intensity, 48 h. Potency, µM (series often up to 46.1 µM), for the others: at the top dose activity, positive = re-replication, hits mostly activators. actives 2.9% (n = 350,000); further: potency means the concentration at half of the fitted maximal effect; % of control where 0% means no effect; nearly all actives have a fitted effect of over 50% in size
KB-V1 MDR tox = KB-V1 MDR subline cytotoxicity; AID 1347076; KB-V1 MDR cells viability, CellTiter-Glo, 72 h; actives 3.4% (n = 400,000); Potency, µM (titrated, usually from 46.1 µM), actives largely listed as cytotoxic; further: potency means the concentration at half of the fitted maximal effect; on the % scale 0 is the no-effect control and ±100 the full control effect; nearly all actives have a fitted effect of over 60% in size
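Cells of the MDR subline KB-V1 are plated, dosed with compound at multiple concentrations, and incubated 72 h at 37 degrees C; CellTiter-Glo is then added and luminescence read after 10 min.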
KB-3-1 tox = KB-3-1 parental cell cytotoxicity | Potency, µM (doses to about 46.1 µM), hits mostly cytotoxic | KB-3-1 viability, CellTiter-Glo ATP luminescence, 72 h | actives 1.4% (n = 400,000) | AID 1347075; further: potency means the concentration at half of the fitted maximal effect; on the % scale 0 is the no-effect control and ±100 the full control effect; nearly all actives have a fitted effect of over 60% in size
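Using CellTiter-Glo luminescence, growth of non-resistant KB-3-1 adenocarcinoma cells is assessed 72 h after pin-tool compound addition at 37 °C. Normalized responses across the concentration series yield fitted curves.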
S-ASM inh = human S-ASM enzyme inhibition | Potency, µM (top dose mostly 57.5 µM), for inactives: at the top dose activity change, negative = inhibition, actives largely listed as inhibitors | P17405 | AID 504937 | actives 0.006% (n = 340,000) | placental ASM, HMU-PC fluorogenic substrate, 60 min; further: potency means the concentration at half of the fitted maximal effect
Target sequence (P17405 47-631 limits assumed): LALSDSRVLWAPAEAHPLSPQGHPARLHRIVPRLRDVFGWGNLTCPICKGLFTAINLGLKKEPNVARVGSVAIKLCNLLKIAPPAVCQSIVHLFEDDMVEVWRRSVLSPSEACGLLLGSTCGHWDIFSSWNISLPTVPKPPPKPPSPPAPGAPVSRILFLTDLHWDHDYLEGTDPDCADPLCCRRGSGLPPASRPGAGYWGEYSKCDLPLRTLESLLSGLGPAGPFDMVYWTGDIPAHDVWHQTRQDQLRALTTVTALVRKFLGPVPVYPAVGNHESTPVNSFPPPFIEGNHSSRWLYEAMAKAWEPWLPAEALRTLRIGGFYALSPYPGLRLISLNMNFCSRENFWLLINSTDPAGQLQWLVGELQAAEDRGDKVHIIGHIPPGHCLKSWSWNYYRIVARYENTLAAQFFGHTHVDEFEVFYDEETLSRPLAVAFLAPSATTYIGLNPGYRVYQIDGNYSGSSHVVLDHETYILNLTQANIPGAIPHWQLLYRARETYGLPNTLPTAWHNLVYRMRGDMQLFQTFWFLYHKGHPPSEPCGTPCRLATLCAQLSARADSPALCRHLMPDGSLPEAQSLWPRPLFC
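Human placenta-derived ASM enzyme was preincubated with compound for 10 minutes at room temperature, then given fluorogenic substrate HMU-PC0 (9 uM final) for 60 minutes at 37 °C; a pH 10 stop preceded fluorescence reading at Ex 386/Em 447 nm.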
Giardia killer = kills Giardia lamblia; actives 0.15% (n = 340,000); Giardia lamblia trophozoite viability; activity change, % at 7.66 µM, hits read low; in the data active means activity change below about -80%; inconclusive means between about -30% and that limit;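 further: parasites exposed to compound for two days anaerobically before the ATP read; on the % scale 0 is the no-effect control and ±100 the full control effect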
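Giardia lamblia trophozoites (100 cells/well) were incubated with compounds for 48 h at 37 deg C under anaerobic conditions. Viability was read as ATP content by one-step luminescence after 15-30 min at room temperature.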
SW480 rerep = DNA re-replication induction in SW480 cells | actives 1.8% (n = 340,000) | Potency, µM (top dose mostly 46.1 µM), for the others: top-dose re-replication activation, hits mostly activators | AID 624297 | SW480 DNA re-replication, Hoechst DNA content imaging, 48 h; further: potency means the concentration at half of the fitted maximal effect; % of control where 0% means no effect; nearly all actives have a fitted effect of over 55% in size
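DNA re-replication was detected as more nuclei of elevated Hoechst intensity after 48 hr exposure to compound (23 nL pinned per well of 250 cells).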
Active calls of the source: *; i = inactive; ? = inconclusive; / = not tested or not shown; [ ] = remark or other dose. Sampled rows, rich in hits. Any-hit rate of the full collection: about 6.9%. Unless noted, the call rests on the fitted dose curve; in most records, active means well fitted curve in the direction sought with a large enough effect; inconclusive means small, poorly fitted or top-dose-only effect, or another doubt; inactive means no such curve, though single readings can be large; an effect the other way counts as inactive or inconclusive.

SMILES	MCF10A rerep	KB-V1 MDR tox	KB-3-1 tox	S-ASM inh	Giardia killer	SW480 rerep
C[C@@H]1CCC(=O)N(CC[C@H](Sc2ccc(Br)cc2)c2ccccc2)CC1	-33%	?	?	-28%	?	16%
Cc1cc(C(=O)NNC(=O)CCN2CCN(c3ccccc3)CC2)c2ccccc2n1	-2%	i	?	3%	-9	-2%
CCOc1ccccc1NC(=O)N1CCN(C)c2ncccc21	/	i	i	/	/	/
COc1ccc([N+](=O)[O-])c(S(=O)(=O)c2ccccc2)n1	24%	23µM*	?	-3%	-9	?
CCCCCCCCCCCCCCCC[N+](C)(C)CCl	25%	i	?	?	-10	21µM*
N#Cc1c(Nc2ccc(Cl)cc2)s[nH]c1=O	18µM*	i	i	6%	-8	?
Cc1ccc(NN2C(=O)C=C(c3ccccc3)C2=O)cc1	8.2µM*	i	i	0%	-20	8.2µM*
Cc1ccc(-c2nnc3ccc(SCC(=O)c4ccccc4)nn23)cc1	/	i	i	/	0	/
CCOC(=O)/C=C/C(=O)Nc1ccccc1-c1ccccc1NC(=O)/C=C/C(=O)OCC	5.8µM*	i	?	1%	3	4.6µM*
Cc1ccc(-n2c(SCC(=O)OC(C)C)nnc2-c2ccccn2)cc1	-3%	21µM*	i	2%	-5	1%
CCCCn1c2nc3ccccc3nc2c2c(=O)n(CCC(C)C)cnc21	-5%	i	i	5%	-19	2%
COc1ccc(NC(=O)C2CCCN(S(=O)(=O)c3ccc(F)cc3)C2)cc1 (centres undefined)	/	i	i	/	/	/
CC(=O)Nc1cccc(OCCCOc2cccc([N+](=O)[O-])c2)c1	8%	9.2µM*	i	-3%	-7	?
CCC(C)(C)n1nnnc1CN1CCN(c2nc3cc(OC)ccc3cc2C#N)CC1	?	i	?	49%	0	11%
Cc1cc2oc(=O)cc(C)c2cc1NC(=O)CCl	29%	i	?	4%	9	?
Cc1ccc(-c2nc(C#N)c(NCCN3CCCCC3)o2)cc1	2%	23µM*	i	8%	10	6%
CN(C)CCCn1c(N)c(C#N)c2nc3ccccc3nc21	18µM*	i	i	i	-2	18µM*
CCOC(=O)c1cc(C(=O)NN)c(C)nc1C	7%	i	i	5%	-13	?
COc1cc(/C=C/C(=O)NCCn2c(C)cc3ccccc32)cc(OC)c1OC	-4%	?	?	-15%	-4	-5%
COc1cccc(N2CCN(C(=O)CC(C)(C)CC3=NS(=O)(=O)c4ccccc4N3)CC2)c1	?	i	i	-3%	-5	-4%
CCN(CC(=O)NCc1ccc(F)cc1)C(=O)/C=C/c1ccc(OC)c(S(=O)(=O)NC(C)C)c1	1.8µM*	i	2.6µM*	-2%	26	8.2µM*
CCCCCn1c(=N)c(S(=O)(=O)c2ccccc2)cc2c(=O)n3ccccc3nc21	/	?	i	/	/	/
COc1cccc(OC)c1C(=O)Nn1c(-c2cccc(C)c2)nc2ccccc2c1=O	19%	i	i	11%	-8	26%
CCOC(=O)c1sc(N2C(=O)c3oc4ccc(F)cc4c(=O)c3C2c2cccc(OC)c2)nc1C (centres undefined)	/	i	i	/	/	/
CCC1CCCCN1C(=O)CSc1nc2c([nH]c3ccccc32)c(=O)n1-c1ccc(OC)cc1 (centres undefined)	/	?	i	/	/	/
SMILES	MCF10A rerep	KB-V1 MDR tox	KB-3-1 tox	S-ASM inh	Giardia killer	SW480 rerep
CCc1ccc2[nH]c3nc(SCC(=O)NNC(=O)c4ccc(C(C)(C)C)cc4)nnc3c2c1	2.3µM*	i	?	1%	6	5.8µM*
CC(C)CNc1ncnc2nc[nH]c12	/	i	i	/	/	/
C=C(C)Cc1c(C)c(C#N)c2nc3ccccc3n2c1N1CCCCC1	?	3.7µM*	i	9%	-2	-6%
CCCCCNC1=CC(=O)CC(c2ccccc2)C1 (centres undefined)	?	15µM*	?	6%	-1	?
CCc1cccc(NC(=O)Cn2c(=O)ccc3cc(S(=O)(=O)N4CCC(C)CC4)ccc32)c1	/	i	i	/	/	/
COc1ccc(-n2c(C)nc3cc(C(=O)NC4CCCCCC4)ccc32)cc1	/	i	i	/	/	/
Cc1ccc(OCC(=O)NCC(=O)OCc2cc(=O)n3nc(C)sc3n2)cc1	/	?	i	/	/	/
O=c1c2ccccc2nc(N/N=C/c2c(O)ccc3ccccc23)n1O	3.3µM*	i	?	-1%	?	?
Cc1ccc(N2C(N)=C(C#N)C(c3cccs3)C3=C2CC(C)(C)CC3=O)cc1 (centres undefined)	12%	7.3µM*	?	0%	-5	?
CCCCn1c(SCC(=O)N2c3ccccc3Sc3ccccc32)nc2c1c(=O)n(C)c(=O)n2C	20%	15µM*	16µM*	-10%	-1	?
Cc1cccc(C(=O)NC2(C(F)(F)F)N=C(c3ccccc3)N(C3CCCCC3)C2=O)c1 (centres undefined)	/	i	i	/	/	/
CC(=O)N1CCOc2cc(S(=O)(=O)NCc3ccc(C)cc3)c(Cl)cc21	/	i	i	/	/	/
COc1ccc(OC)c2sc(N3CCc4ccccc4C3)nc12	7%	?	i	-1%	8	-1%
C[N+](=O)C1C(=O)Nc2ccccc21 (centres undefined)	/	i	/	/	/	/
COc1cc(C(=O)NCC(c2cccs2)N(C)C)cc(Cl)c1OC(C)C (centres undefined)	?	7.3µM*	i	3%	3	?
CCc1cc(C(=O)N(CC)CC(=O)Nc2ccc(OC)cc2)sc1C	?	18µM*	i	4%	?	9%
CS(=O)(=O)N(CC(=O)N1CCCCCC1)Cc1ccc(Cl)cc1	3%	5.2µM*	i	-8%	6	-3%
CCOc1ccccc1NC(=O)C1CCN(S(=O)(=O)c2cc(Br)cc3c2N(C(C)=O)CC3)CC1	/	i	i	/	/	/
CCCn1c(N)c(C(=O)CSc2ncn[nH]2)c(=O)n(C)c1=O	-2%	i	i	-1%	-18	-4%
O=C1c2cccc3c([N+](=O)[O-])ccc(c23)C(=O)N1c1nccs1	7.3µM*	?	?	-3%	28	7.3µM*
C=CCN(c1ccccc1)S(=O)(=O)c1cccc(C(=O)NCc2ccco2)c1	1%	18µM*	i	-1%	1	2%

Bioassay records as filed in PubChem BioAssay.
